1 sequence from publication PMC7862700, “An all-to-all approach to the identification of sequence-specific readers for epigenetic DNA modifications on cytosine” can be followed below.

Assay in all cases: DAPPL (digital affinity profiling via proximity ligation, sequencing); 10 mM Tris-HCl pH 7.5, 50 mM NaCl, 1 mM DTT, 4% glycerol, room temperature, 30 min; GST-TFs on glutathione beads, 16-mer random dsDNA library, 0.1% formaldehyde crosslink after washing; high values mean tight binding
Test [1] deals with T1, FLI1 (Homo sapiens, UniProt Q01543 1-452).
T1 sequence: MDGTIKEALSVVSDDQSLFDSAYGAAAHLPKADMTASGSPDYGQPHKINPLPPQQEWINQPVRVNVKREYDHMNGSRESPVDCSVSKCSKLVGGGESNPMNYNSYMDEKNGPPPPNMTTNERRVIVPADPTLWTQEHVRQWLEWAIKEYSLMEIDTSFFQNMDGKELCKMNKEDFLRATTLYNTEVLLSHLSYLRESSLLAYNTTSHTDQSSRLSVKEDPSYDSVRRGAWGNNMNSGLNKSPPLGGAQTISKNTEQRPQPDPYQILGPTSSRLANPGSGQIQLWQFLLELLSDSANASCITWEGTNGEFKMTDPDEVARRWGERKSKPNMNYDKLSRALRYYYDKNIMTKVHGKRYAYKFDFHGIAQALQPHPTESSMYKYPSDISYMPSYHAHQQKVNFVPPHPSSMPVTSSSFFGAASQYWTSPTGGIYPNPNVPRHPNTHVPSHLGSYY
To be noted: protein: recombinant; tags: N-terminal GST; dsDNA, one strand shown. An outline of the steps:
(§1)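 The binding signal reported is, for every hexamer, its read frequency for a factor over its read frequency for the tag-only sample. Reads came from pools of yeast-expressed, GST-fused human transcription factors on glutathione beads, barcoded with DNA and mixed with that sample, which were incubated with 200 nmole of a random double-stranded 16-mer DNA library in Tris/NaCl/DTT/glycerol buffer at room temperature for 30 min. After washing, the pools were crosslinked with 0.1% formaldehyde, proximity-ligated with BsaI/T4 ligase for 1 h at 37 °C, PCR-amplified and sequenced on an Illumina NextSeq500.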

Test [2] concerns the target T2, ELK1 (Homo sapiens, UniProt P19419 1-428).
T2 sequence: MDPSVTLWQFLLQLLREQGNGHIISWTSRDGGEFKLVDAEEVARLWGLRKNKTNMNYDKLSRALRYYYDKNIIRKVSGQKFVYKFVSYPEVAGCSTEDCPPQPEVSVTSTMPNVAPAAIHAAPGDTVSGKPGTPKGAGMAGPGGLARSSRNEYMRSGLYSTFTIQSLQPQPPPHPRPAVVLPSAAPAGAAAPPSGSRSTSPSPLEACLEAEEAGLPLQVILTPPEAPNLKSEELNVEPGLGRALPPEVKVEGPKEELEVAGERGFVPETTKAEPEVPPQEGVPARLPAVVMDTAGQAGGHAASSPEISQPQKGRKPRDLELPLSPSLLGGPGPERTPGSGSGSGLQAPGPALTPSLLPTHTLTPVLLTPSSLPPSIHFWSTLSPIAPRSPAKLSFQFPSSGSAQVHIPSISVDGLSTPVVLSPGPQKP
The following applies: protein: recombinant; tags: N-terminal GST; dsDNA, one strand shown. An outline of the steps:
as §1

The target of test [3] is T3, GABPA (Homo sapiens, UniProt Q06546 1-454).
T3 sequence: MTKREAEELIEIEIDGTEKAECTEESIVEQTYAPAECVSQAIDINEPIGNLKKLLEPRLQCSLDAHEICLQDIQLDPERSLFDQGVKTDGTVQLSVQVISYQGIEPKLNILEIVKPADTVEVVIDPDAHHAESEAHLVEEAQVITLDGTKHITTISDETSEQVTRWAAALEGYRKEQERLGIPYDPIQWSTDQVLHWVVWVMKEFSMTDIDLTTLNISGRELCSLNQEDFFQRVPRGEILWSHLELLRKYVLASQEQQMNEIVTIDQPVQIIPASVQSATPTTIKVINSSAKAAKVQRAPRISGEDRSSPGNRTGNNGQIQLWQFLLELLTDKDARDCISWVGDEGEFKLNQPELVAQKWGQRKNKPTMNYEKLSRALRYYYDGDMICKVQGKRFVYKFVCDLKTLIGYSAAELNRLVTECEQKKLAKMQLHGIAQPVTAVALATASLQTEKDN
The following applies: protein: recombinant; tags: N-terminal GST; dsDNA, one strand shown. In outline: as §1

The target in test [4] is T4, ERG (Homo sapiens, UniProt P11308 1-479).
T4 sequence: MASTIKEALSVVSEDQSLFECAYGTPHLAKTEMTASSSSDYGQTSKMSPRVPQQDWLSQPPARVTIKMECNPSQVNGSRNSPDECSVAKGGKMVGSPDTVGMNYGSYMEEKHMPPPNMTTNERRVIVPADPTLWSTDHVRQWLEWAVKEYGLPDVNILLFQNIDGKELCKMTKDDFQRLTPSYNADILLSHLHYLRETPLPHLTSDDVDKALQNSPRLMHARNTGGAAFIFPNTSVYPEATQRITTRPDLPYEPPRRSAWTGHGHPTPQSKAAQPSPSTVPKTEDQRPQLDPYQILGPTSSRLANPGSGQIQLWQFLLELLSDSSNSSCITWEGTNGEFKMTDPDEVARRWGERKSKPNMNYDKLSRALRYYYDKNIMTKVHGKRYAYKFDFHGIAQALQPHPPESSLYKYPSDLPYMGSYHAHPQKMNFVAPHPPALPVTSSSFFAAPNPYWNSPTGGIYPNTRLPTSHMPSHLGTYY
The following applies: protein: recombinant; tags: N-terminal GST; dsDNA, one strand shown. An outline of the steps:
as §1

Test [5] deals with ELF1 (Homo sapiens, UniProt P32519 1-619). To be noted: protein: recombinant; tags: N-terminal GST; dsDNA, one strand shown. In outline:
as §1

Test [6] deals with T5, EHF (Homo sapiens, UniProt Q9NZC4 1-300).
T5 sequence: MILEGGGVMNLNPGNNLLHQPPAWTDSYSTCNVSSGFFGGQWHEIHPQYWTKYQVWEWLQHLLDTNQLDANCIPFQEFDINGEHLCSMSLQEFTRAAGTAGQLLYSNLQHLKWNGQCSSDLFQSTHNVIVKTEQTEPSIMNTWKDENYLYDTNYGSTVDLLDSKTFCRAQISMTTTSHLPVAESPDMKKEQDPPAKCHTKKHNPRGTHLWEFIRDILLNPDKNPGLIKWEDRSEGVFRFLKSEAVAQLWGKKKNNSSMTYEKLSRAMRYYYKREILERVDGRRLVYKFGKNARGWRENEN
To be noted: protein: recombinant; tags: N-terminal GST; dsDNA, one strand shown. An outline of the steps: as §1

The target in test [7] is SPI1 (Homo sapiens, UniProt P17947 1-270). The following applies: protein: recombinant; tags: N-terminal GST; dsDNA, one strand shown. An outline of the steps:
as §1

Test [8] deals with SPIB (Homo sapiens, UniProt Q01892 1-262). The following applies: protein: recombinant; tags: N-terminal GST; dsDNA, one strand shown. An outline of the steps:
as §1

Test [9] has as its target T6, ELK3 (Homo sapiens, UniProt P41970 1-407).
T6 sequence: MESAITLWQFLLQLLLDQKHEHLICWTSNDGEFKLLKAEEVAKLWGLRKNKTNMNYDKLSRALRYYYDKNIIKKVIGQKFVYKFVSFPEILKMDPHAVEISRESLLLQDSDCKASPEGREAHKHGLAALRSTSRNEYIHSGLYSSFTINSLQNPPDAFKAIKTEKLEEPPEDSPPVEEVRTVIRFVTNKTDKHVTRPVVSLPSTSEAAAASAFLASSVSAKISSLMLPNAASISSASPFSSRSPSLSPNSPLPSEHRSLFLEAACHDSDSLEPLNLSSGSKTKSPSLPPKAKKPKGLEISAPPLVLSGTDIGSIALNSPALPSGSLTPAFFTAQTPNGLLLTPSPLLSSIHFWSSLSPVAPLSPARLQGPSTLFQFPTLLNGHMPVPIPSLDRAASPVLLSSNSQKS
To be noted: protein: recombinant; tags: N-terminal GST; dsDNA, one strand shown. An outline of the steps:
as §1

The target in test [10] is T7, FEV (Homo sapiens, UniProt Q99581 1-238).
T7 sequence: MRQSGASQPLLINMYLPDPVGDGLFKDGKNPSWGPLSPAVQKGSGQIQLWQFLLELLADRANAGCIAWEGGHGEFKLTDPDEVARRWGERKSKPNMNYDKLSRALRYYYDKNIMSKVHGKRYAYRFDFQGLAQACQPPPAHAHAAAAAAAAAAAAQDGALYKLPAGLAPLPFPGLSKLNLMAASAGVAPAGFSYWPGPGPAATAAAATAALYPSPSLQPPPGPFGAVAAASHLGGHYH
The following applies: protein: recombinant; tags: N-terminal GST; dsDNA, one strand shown. An outline of the steps:
as §1

Test [11] has as its target ETV5 (Homo sapiens, UniProt P41161 1-510). To be noted: protein: recombinant; tags: N-terminal GST; dsDNA, one strand shown. An outline of the steps: as §1
The target in test [12] is HSF1 (Homo sapiens, UniProt Q00613 1-529). To be noted: protein: recombinant; tags: N-terminal GST; chain copies: 3; dsDNA, one strand shown. An outline of the steps: as §1
Chain of HSF1 (Q00613 whole entry): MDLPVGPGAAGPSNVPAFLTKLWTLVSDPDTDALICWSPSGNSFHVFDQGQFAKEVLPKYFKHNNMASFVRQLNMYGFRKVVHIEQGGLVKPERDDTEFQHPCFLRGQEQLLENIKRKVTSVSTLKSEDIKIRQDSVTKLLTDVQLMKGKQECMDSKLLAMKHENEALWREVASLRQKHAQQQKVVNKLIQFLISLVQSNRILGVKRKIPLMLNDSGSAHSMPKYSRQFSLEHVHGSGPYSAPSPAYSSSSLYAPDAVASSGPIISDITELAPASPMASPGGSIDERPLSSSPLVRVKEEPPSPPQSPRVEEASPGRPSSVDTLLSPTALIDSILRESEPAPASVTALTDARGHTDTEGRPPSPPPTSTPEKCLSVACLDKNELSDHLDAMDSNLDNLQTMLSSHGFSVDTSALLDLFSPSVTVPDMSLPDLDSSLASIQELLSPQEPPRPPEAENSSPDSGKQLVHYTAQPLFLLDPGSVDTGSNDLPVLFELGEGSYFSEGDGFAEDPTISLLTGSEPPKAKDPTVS
Test [13] deals with T8, SPIC (Homo sapiens, UniProt Q8N5J4 1-248).
T8 sequence: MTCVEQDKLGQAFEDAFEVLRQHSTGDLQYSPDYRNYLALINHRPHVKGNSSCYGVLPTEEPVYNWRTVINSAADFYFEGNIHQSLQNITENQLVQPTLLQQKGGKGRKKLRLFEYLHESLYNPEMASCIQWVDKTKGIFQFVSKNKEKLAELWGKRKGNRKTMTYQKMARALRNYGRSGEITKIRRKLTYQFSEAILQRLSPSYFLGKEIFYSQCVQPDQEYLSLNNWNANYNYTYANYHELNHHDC
The following applies: protein: recombinant; tags: N-terminal GST; dsDNA, one strand shown. In outline: as §1

In test [14] the target is ELF4 (Homo sapiens, UniProt Q99607 1-663). To be noted: protein: recombinant; tags: N-terminal GST; dsDNA, one strand shown. In outline: as §1
Chain of ELF4 (Q99607 whole entry): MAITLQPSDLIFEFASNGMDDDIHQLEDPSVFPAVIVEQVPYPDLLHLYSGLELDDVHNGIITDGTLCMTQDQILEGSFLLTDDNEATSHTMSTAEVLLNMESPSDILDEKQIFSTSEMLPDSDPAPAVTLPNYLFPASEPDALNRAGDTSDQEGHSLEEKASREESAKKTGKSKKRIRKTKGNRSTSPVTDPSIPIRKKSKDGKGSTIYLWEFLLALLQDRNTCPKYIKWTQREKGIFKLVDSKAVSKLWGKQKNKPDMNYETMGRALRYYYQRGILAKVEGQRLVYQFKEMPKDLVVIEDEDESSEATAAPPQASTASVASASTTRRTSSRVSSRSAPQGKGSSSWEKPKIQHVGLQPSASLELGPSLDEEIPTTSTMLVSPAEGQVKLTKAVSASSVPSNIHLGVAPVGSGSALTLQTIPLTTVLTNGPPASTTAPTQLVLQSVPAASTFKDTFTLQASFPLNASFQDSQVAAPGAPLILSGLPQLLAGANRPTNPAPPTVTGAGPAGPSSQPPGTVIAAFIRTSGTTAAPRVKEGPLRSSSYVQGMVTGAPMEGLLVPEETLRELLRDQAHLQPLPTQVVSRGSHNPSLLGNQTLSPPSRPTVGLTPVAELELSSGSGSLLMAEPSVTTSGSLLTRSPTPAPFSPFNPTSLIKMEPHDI
Test [15] has as its target T9, ELK4 (Homo sapiens, UniProt P28324-2 1-405).
T9 sequence: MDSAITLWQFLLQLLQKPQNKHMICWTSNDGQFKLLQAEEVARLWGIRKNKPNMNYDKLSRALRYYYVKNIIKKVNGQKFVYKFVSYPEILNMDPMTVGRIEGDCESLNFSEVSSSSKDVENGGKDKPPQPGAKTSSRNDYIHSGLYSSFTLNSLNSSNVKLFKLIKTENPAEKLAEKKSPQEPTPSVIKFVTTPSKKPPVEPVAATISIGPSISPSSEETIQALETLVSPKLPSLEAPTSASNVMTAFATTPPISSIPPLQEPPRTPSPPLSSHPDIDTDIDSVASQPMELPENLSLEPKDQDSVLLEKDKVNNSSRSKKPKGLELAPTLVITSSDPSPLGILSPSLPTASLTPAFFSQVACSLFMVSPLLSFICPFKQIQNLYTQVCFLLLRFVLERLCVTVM
The following applies: protein: recombinant; tags: N-terminal GST; dsDNA, one strand shown. An outline of the steps:
as §1

In test [16] the target is T10, ETV2 (Homo sapiens, UniProt O00321 1-342).
T10 sequence: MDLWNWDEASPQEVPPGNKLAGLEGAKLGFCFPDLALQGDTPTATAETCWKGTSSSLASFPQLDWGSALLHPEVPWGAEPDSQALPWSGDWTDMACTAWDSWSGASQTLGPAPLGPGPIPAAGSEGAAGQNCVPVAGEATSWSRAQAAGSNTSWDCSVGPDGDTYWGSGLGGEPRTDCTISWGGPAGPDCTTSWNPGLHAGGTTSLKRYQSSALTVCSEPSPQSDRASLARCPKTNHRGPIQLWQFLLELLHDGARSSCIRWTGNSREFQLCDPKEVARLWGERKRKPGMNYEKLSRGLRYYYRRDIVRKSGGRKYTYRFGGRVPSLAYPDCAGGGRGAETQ
To be noted: protein: recombinant; tags: N-terminal GST; dsDNA, one strand shown. An outline of the steps:
as §1

For test [17], the target named is T11, ELF3 (Homo sapiens, UniProt P78545 1-371).
T11 sequence: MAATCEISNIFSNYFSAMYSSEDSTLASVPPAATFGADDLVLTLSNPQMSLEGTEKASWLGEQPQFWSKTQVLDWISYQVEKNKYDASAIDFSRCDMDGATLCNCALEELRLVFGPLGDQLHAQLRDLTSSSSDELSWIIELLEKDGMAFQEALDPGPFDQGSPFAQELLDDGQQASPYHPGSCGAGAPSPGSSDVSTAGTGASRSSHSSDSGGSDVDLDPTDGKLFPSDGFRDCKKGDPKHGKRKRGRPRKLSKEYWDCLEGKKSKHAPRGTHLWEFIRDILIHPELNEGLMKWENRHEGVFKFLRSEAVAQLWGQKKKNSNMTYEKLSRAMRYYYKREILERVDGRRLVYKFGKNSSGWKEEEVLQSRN
To be noted: protein: recombinant; tags: N-terminal GST; dsDNA, one strand shown. An outline of the steps:
as §1

For test [18], the target named is CRX (Homo sapiens, UniProt O43186 1-299). To be noted: protein: recombinant; tags: N-terminal GST; dsDNA, one strand shown. In outline: as §1
Chain of CRX (O43186 whole entry): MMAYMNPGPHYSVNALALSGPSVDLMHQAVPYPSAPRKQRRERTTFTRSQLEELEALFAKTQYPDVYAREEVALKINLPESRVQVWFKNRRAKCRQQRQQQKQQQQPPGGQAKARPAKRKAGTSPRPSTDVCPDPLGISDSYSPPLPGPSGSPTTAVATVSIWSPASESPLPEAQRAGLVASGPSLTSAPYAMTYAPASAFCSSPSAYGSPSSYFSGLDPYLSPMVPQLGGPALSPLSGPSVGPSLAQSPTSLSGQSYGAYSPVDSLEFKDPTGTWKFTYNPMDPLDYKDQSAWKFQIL
For test [19], the target named is ETV1 (Homo sapiens, UniProt P50549 1-477). To be noted: protein: recombinant; tags: N-terminal GST; dsDNA, one strand shown. An outline of the steps:
as §1

Chain of SPIB (Q01892 whole entry): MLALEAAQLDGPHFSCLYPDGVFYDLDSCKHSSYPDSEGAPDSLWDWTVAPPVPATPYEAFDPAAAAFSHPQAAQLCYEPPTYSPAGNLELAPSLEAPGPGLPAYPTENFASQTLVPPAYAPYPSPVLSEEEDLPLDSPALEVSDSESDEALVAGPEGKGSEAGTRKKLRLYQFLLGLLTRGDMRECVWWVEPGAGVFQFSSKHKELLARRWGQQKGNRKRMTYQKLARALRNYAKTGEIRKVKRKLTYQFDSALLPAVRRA
Chain of ELF1 (P32519 whole entry): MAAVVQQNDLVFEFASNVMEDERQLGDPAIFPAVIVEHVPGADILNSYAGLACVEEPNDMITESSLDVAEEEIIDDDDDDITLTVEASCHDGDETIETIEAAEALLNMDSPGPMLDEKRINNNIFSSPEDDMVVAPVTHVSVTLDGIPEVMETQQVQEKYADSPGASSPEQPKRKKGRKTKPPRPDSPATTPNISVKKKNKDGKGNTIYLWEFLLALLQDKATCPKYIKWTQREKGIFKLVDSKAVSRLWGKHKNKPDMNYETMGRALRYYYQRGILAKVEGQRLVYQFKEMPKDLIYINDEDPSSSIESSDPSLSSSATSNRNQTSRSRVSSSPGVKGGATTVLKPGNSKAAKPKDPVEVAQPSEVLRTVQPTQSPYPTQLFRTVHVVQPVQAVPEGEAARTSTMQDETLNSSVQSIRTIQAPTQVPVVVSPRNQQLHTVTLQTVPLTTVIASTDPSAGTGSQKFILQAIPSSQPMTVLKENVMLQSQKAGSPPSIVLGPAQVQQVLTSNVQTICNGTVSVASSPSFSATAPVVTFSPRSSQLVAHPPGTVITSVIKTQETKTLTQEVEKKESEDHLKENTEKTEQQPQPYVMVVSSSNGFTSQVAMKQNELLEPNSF
Chain of ETV5 (P41161 whole entry): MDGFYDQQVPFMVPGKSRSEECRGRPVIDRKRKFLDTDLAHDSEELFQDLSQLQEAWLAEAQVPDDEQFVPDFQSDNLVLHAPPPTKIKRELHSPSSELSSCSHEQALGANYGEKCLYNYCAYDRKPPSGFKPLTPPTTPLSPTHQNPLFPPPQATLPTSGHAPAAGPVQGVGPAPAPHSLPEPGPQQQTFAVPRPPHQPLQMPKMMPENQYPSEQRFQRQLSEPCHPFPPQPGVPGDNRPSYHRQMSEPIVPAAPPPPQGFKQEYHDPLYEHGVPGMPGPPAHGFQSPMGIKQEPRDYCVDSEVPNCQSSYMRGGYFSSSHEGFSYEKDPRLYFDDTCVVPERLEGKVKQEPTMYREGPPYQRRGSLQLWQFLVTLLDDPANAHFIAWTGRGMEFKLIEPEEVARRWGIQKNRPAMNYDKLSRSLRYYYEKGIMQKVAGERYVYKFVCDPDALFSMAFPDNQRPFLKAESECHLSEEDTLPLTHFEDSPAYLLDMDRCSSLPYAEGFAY
Chain of ETV1 (P50549 whole entry): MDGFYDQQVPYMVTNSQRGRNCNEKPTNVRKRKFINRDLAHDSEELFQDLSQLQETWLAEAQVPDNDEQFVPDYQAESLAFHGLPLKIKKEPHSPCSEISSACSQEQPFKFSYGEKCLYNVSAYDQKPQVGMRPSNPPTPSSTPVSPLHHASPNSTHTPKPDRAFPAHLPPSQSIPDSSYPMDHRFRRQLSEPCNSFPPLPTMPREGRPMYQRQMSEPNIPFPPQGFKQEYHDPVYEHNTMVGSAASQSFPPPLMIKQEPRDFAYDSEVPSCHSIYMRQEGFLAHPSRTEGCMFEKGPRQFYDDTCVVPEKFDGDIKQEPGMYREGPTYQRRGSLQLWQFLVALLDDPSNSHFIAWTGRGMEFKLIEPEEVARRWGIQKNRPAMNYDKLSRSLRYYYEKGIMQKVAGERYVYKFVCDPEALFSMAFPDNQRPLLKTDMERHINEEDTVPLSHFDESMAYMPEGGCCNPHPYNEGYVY

As for CTATTG, the binding signal is 1.33 fold enrichment (6-mer frequency, TF over GST control) in test [1]; 1.33 fold enrichment (6-mer frequency, TF over GST control) in test [2]; 1.31 fold enrichment (6-mer frequency, TF over GST control) in [3]; 1.3 fold enrichment (6-mer frequency, TF over GST control) in test [4]; 1.37 fold enrichment (6-mer frequency, TF over GST control) in [5]; 1.28 fold enrichment (6-mer frequency, TF over GST control) in test [6]. Moreover, the binding signal in test [7] is 1.26 fold enrichment (6-mer frequency, TF over GST control); in test [8], 1.2 fold enrichment (6-mer frequency, TF over GST control); in test [9] it was 1.23 fold enrichment (6-mer frequency, TF over GST control); in [10], 1.24 fold enrichment (6-mer frequency, TF over GST control); in test [11], 1.31 fold enrichment (6-mer frequency, TF over GST control); in test [12], 1.1 fold enrichment (6-mer frequency, TF over GST control). Moreover, the binding signal was 1.4 fold enrichment (6-mer frequency, TF over GST control) in [13]; 1.28 fold enrichment (6-mer frequency, TF over GST control) in test [14]; 1.29 fold enrichment (6-mer frequency, TF over GST control) in [15]; 1.31 fold enrichment (6-mer frequency, TF over GST control) in test [16]; 1.39 fold enrichment (6-mer frequency, TF over GST control) in test [17]; 1.14 fold enrichment (6-mer frequency, TF over GST control) in test [18]. Further, the binding signal in test [19] was 1.36 fold enrichment (6-mer frequency, TF over GST control).
